# Paper PMC7862700, “An all-to-all approach to the identification of sequence-specific readers for epigenetic DNA modifications on cytosine”
# Experiments:
# Experiment in all cases: DAPPL (digital affinity profiling via proximity ligation, sequencing); 10 mM Tris-HCl pH 7.5, 50 mM NaCl, 1 mM DTT, 4% glycerol, room temperature, 30 min; GST-TFs on glutathione beads, 16-mer random dsDNA library, 0.1% formaldehyde crosslink after washing; high values mean tight binding
# FEV = molecular target: T1, FEV (Homo sapiens, UniProt Q99581 1-238); settings: protein: recombinant; tags: N-terminal GST; dsDNA, one strand shown
# T1 sequence: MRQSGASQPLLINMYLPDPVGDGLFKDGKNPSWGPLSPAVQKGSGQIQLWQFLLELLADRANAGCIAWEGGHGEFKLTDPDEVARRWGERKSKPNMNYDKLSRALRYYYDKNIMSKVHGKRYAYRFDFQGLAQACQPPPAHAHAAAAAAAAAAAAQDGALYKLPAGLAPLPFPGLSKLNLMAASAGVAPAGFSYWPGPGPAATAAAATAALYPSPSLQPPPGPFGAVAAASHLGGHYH
# How it was run: (§1)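 Binding signal is each hexamer's read frequency for a factor divided by its frequency in the tag-only sample. The factors were GST-fused human transcription factors from yeast, captured on glutathione beads, DNA-barcoded and pooled with that sample. Pools were incubated with 200 nmole of a random double-stranded 16-mer DNA library in Tris/NaCl/DTT/glycerol buffer at room temperature for 30 min, then washed, crosslinked with 0.1% formaldehyde, proximity-ligated with BsaI/T4 ligase (1 h, 37 °C), PCR-amplified and sequenced on an Illumina NextSeq500.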
# ETV5 = ETV5 (Homo sapiens, UniProt P41161 1-510); settings: protein: recombinant; tags: N-terminal GST; dsDNA, one strand shown
# ETV5, sequence (P41161 whole entry): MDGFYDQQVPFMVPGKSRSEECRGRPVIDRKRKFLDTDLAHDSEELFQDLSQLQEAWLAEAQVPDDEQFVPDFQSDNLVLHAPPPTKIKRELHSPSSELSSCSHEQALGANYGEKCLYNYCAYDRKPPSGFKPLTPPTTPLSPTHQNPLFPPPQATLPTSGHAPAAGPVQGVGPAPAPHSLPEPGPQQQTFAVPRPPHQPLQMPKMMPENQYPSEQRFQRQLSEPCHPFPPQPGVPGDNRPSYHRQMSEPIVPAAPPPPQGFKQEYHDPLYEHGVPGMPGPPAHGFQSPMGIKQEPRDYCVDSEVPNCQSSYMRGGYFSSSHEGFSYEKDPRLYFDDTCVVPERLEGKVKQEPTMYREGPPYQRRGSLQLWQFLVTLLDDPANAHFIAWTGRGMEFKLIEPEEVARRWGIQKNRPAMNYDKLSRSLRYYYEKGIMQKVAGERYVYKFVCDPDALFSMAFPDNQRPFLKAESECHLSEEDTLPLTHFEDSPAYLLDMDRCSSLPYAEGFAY
# How it was run: as §1
# HSF1 = HSF1 (Homo sapiens, UniProt Q00613 1-529); settings: protein: recombinant; tags: N-terminal GST; chain copies: 3; dsDNA, one strand shown
# HSF1, sequence (Q00613 whole entry): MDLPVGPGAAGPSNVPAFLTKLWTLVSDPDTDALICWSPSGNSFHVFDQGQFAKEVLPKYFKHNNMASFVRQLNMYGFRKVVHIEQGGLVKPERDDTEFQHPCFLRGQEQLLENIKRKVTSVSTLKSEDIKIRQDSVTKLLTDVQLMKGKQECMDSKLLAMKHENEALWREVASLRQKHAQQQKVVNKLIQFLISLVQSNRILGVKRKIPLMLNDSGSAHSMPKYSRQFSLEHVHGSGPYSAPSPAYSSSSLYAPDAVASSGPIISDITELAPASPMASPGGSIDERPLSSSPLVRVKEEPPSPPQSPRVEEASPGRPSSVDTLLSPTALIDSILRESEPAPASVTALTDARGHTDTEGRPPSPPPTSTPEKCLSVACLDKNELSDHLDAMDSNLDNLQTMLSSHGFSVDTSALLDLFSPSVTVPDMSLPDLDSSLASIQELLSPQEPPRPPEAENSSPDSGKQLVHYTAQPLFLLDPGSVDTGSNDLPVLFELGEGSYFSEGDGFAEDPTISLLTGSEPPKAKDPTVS
# How it was run: as §1
# ELF4 = ELF4 (Homo sapiens, UniProt Q99607 1-663); settings: protein: recombinant; tags: N-terminal GST; dsDNA, one strand shown
# ELF4, sequence (Q99607 whole entry): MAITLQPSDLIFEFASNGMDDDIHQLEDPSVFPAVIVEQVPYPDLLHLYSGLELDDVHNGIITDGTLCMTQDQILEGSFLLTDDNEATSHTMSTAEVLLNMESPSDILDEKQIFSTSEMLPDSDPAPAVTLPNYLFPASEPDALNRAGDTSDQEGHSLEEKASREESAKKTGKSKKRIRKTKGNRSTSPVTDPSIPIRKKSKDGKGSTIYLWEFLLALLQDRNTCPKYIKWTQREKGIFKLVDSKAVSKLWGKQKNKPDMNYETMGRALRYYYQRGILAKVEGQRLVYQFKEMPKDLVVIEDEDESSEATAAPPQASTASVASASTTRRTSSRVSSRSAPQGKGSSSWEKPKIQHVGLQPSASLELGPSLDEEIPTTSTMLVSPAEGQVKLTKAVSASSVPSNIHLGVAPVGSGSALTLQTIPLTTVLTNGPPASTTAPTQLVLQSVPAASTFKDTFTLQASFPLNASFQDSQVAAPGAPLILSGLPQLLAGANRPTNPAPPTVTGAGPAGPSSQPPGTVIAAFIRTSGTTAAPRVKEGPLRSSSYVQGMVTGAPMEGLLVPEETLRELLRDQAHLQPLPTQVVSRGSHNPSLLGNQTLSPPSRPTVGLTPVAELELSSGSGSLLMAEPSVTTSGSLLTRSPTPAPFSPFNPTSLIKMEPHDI
# How it was run: as §1
# ETV1 = ETV1 (Homo sapiens, UniProt P50549 1-477); settings: protein: recombinant; tags: N-terminal GST; dsDNA, one strand shown
# ETV1, sequence (P50549 whole entry): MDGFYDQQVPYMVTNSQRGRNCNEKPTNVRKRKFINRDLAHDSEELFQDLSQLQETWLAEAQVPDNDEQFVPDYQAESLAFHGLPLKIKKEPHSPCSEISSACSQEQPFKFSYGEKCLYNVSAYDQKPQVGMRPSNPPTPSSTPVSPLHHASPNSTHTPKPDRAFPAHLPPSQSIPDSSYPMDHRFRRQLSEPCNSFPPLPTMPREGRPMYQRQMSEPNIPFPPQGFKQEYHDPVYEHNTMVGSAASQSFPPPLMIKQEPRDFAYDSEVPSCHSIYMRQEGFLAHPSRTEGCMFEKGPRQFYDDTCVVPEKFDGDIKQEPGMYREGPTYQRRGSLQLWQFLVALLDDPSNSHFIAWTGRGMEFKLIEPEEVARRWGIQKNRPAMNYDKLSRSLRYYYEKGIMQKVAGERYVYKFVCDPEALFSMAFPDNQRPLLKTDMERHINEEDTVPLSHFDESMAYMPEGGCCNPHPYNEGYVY
# How it was run: as §1
# ETV3L = molecular target: T2, ETV3L (Homo sapiens, UniProt Q6ZN32 1-361); settings: protein: recombinant; tags: N-terminal GST; dsDNA, one strand shown
# T2 sequence: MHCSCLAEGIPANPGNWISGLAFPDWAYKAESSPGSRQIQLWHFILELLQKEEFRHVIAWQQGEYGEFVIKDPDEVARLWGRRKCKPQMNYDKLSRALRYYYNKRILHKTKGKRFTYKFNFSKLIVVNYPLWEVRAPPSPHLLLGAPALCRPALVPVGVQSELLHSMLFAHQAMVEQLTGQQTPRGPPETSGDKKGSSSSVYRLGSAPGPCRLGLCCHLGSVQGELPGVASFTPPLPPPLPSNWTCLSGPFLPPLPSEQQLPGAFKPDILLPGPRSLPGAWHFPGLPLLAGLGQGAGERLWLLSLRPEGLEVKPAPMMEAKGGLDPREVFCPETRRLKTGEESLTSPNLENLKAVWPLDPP
# How it was run: as §1
# ETS2 = molecular target: T3, ETS2 (Homo sapiens, UniProt P15036 1-469); settings: protein: recombinant; tags: N-terminal GST; dsDNA, one strand shown
# T3 sequence: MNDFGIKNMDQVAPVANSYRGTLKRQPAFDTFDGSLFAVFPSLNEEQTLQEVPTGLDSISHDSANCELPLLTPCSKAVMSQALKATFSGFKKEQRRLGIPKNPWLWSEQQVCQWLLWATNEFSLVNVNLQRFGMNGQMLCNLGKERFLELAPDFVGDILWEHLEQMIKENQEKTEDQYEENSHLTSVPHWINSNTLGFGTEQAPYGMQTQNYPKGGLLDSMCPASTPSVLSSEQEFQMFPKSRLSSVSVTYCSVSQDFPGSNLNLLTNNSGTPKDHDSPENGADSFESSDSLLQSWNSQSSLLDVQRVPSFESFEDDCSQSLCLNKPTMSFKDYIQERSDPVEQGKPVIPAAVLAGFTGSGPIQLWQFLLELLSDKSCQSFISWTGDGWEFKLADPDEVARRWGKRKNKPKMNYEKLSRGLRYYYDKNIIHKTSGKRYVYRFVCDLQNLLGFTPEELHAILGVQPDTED
# How it was run: as §1
# SPDEF = molecular target: T4, SPDEF (Homo sapiens, UniProt O95238 1-335); settings: protein: recombinant; tags: N-terminal GST; dsDNA, one strand shown
# T4 sequence: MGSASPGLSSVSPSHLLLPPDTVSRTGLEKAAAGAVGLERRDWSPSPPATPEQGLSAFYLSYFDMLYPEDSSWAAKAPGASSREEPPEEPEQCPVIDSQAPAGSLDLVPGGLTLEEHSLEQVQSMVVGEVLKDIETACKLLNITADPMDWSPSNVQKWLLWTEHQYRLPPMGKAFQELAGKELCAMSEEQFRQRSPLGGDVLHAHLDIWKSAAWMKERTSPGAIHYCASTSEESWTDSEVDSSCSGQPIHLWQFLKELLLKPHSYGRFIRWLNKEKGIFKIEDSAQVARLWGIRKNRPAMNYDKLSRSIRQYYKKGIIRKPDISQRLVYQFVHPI
# How it was run: as §1
# ELF5 = molecular target: T5, ELF5 (Homo sapiens, UniProt Q9UKW6-2 1-255); settings: protein: recombinant; tags: N-terminal GST; dsDNA, one strand shown
# T5 sequence: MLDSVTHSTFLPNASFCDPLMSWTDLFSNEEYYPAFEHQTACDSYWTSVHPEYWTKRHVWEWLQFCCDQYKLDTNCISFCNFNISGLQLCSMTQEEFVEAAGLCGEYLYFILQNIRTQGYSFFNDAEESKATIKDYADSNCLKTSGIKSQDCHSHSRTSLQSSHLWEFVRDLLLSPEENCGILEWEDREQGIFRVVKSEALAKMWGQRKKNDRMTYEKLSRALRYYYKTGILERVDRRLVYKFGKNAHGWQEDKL
# How it was run: as §1
# ETV3 = molecular target: T6, ETV3 (Homo sapiens, UniProt P41162-2 1-143); settings: protein: recombinant; tags: N-terminal GST; dsDNA, one strand shown
# T6 sequence: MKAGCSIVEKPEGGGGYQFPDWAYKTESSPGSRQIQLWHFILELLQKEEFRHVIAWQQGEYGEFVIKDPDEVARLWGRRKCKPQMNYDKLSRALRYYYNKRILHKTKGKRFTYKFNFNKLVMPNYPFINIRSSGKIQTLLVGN
# How it was run: as §1
# ETV6 = ETV6 (Homo sapiens, UniProt P41212 1-452); settings: protein: recombinant; tags: N-terminal GST; dsDNA, one strand shown
# ETV6, sequence (P41212 whole entry): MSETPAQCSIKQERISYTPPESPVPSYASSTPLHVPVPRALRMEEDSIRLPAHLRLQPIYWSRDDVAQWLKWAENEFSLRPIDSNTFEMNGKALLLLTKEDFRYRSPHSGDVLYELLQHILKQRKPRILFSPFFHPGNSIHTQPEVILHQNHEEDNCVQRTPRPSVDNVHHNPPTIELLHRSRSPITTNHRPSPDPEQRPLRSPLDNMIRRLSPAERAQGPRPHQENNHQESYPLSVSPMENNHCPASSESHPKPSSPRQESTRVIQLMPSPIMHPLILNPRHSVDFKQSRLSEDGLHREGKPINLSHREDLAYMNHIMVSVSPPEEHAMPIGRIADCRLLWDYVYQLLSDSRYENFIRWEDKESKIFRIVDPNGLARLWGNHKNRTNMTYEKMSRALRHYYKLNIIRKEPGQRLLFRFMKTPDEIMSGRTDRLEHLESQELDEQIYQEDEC
# How it was run: as §1
# ELK4 = molecular target: T7, ELK4 (Homo sapiens, UniProt P28324-2 1-405); settings: protein: recombinant; tags: N-terminal GST; dsDNA, one strand shown
# T7 sequence: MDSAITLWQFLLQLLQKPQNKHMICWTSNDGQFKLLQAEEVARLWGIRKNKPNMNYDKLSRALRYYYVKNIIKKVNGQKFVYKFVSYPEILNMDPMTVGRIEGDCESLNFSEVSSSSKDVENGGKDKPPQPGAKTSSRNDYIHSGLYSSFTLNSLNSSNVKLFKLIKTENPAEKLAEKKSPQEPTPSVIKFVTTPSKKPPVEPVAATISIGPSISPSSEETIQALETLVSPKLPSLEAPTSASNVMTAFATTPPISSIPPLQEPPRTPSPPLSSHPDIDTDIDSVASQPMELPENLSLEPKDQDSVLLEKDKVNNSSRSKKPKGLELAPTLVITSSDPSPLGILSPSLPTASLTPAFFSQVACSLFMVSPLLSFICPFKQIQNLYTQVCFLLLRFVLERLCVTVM
# How it was run: as §1
# ETV2 = molecular target: T8, ETV2 (Homo sapiens, UniProt O00321 1-342); settings: protein: recombinant; tags: N-terminal GST; dsDNA, one strand shown
# T8 sequence: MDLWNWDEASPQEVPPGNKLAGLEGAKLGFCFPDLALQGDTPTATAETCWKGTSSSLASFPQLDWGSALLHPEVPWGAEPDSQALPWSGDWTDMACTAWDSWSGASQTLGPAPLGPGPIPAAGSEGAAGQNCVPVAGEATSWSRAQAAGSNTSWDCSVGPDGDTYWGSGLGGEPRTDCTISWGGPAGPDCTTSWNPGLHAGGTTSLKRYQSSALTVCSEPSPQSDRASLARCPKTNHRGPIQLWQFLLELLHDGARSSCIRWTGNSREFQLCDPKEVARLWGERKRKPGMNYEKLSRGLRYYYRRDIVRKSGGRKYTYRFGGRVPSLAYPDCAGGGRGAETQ
# How it was run: as §1
# CRX = CRX (Homo sapiens, UniProt O43186 1-299); settings: protein: recombinant; tags: N-terminal GST; dsDNA, one strand shown
# CRX, sequence (O43186 whole entry): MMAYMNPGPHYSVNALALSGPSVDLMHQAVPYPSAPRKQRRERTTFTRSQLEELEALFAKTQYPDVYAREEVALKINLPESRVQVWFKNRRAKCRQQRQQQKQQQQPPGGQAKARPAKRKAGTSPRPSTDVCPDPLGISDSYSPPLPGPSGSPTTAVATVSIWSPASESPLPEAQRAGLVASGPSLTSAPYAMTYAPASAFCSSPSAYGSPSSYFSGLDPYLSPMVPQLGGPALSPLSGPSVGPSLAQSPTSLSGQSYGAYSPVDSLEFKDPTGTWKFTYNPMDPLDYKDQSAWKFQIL
# How it was run: as §1
# ERF = molecular target: T9, ERF (Homo sapiens, UniProt P50548 1-548); settings: protein: recombinant; tags: N-terminal GST; dsDNA, one strand shown
# T9 sequence: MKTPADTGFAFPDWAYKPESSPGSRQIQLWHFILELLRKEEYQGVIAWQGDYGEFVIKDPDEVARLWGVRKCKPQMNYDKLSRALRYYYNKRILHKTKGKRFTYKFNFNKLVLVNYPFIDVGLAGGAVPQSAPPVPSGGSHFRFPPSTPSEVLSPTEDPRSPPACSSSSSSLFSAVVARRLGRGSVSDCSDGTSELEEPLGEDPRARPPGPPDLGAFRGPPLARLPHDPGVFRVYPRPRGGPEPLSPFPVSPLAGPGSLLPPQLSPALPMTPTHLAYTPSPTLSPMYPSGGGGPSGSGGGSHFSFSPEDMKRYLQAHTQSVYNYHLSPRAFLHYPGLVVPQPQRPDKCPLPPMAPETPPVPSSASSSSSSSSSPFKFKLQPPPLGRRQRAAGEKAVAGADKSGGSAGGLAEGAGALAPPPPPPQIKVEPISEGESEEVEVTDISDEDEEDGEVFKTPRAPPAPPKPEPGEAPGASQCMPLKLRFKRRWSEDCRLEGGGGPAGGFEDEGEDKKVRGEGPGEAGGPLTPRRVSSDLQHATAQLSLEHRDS
# How it was run: as §1
# ETV7 = molecular target: T10, ETV7 (Homo sapiens, UniProt Q9Y603 1-341); settings: protein: recombinant; tags: N-terminal GST; dsDNA, one strand shown
# T10 sequence: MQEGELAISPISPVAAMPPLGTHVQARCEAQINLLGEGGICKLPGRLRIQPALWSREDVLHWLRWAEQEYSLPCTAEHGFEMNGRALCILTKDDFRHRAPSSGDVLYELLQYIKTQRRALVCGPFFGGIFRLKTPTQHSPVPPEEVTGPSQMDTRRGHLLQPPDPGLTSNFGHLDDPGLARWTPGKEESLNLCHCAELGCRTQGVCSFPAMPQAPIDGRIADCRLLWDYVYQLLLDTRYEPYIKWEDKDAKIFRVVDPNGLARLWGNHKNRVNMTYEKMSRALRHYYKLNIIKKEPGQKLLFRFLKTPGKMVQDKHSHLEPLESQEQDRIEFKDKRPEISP
# How it was run: as §1
Sequence,binding signal (FEV),binding signal (ETV5),binding signal (HSF1),binding signal (ELF4),binding signal (ETV1),binding signal (ETV3L),binding signal (ETS2),binding signal (SPDEF),binding signal (ELF5),binding signal (ETV3),binding signal (ETV6),binding signal (ELK4),binding signal (ETV2),binding signal (CRX),binding signal (ERF),binding signal (ETV7)
AGCATC,"1.07 fold enrichment (6-mer frequency, TF over GST control)","1.03 fold enrichment (6-mer frequency, TF over GST control)","1.02 fold enrichment (6-mer frequency, TF over GST control)","1.02 fold enrichment (6-mer frequency, TF over GST control)","1.08 fold enrichment (6-mer frequency, TF over GST control)","1.02 fold enrichment (6-mer frequency, TF over GST control)","1.09 fold enrichment (6-mer frequency, TF over GST control)","1.27 fold enrichment (6-mer frequency, TF over GST control)","1.08 fold enrichment (6-mer frequency, TF over GST control)","1.07 fold enrichment (6-mer frequency, TF over GST control)","1.03 fold enrichment (6-mer frequency, TF over GST control)",,,,,
ATTGTC,"1.11 fold enrichment (6-mer frequency, TF over GST control)","1.14 fold enrichment (6-mer frequency, TF over GST control)","1.04 fold enrichment (6-mer frequency, TF over GST control)","1.08 fold enrichment (6-mer frequency, TF over GST control)","1.21 fold enrichment (6-mer frequency, TF over GST control)","1.14 fold enrichment (6-mer frequency, TF over GST control)","1.17 fold enrichment (6-mer frequency, TF over GST control)","1.17 fold enrichment (6-mer frequency, TF over GST control)","1.2 fold enrichment (6-mer frequency, TF over GST control)","1.22 fold enrichment (6-mer frequency, TF over GST control)","1.13 fold enrichment (6-mer frequency, TF over GST control)","1.17 fold enrichment (6-mer frequency, TF over GST control)","1.14 fold enrichment (6-mer frequency, TF over GST control)","1.06 fold enrichment (6-mer frequency, TF over GST control)","1.23 fold enrichment (6-mer frequency, TF over GST control)","1.23 fold enrichment (6-mer frequency, TF over GST control)"
